High-throughput results as filed in PubChem.
TR SRC2 fluor cs: counter-screen for TRb-SRC2 inhibitors: fluorescence interference; TRb/SRC2 Texas Red total fluorescence interference; Potency, µM (doses to about 106 µM); 0.29% of 280,000 active; active means well fitted curve in either direction with a large enough effect; inconclusive means small, poorly fitted or top-dose-only effect
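Human TRβ ligand-binding domain (0.6 uM) and Texas Red SRC2 peptide (20 nM) in Tris buffer with 1 uM T3 and 5% DMSO were incubated with pinned compound for 5 hr at ambient temperature. Total fluorescence was computed as S + 2P (555/632 nm).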
APEX1 inh: APE1 (human) endonuclease inhibition; recombinant APE1, TAMRA/BHQ-2 abasic DNA cleavage fluorescence; Potency, µM (series often up to 65.8 µM), most hits filed as inhibitors; P27695; 0.35% of 350,000 active; further: nearly all actives have a fitted effect of over 55% in size
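Substrate: short duplex with […] THF abasic site, 5'-TAMRA and 3'-BHQ-2, 50 nM final. APE1 at 0.75 nM, preincubated 15 min RT with compound. Fluorescence increase from first to third read measured activity.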
BLM inh: blocks DNA unwinding by human BLM helicase. P54132. recombinant BLM DNA unwinding, fluorescence dequenching. Potency, µM (titrated, usually from 56.1 µM), usual class: inhibitors. 0.2% of 350,000 active. AID 2528; further: nearly all actives have a fitted effect of over 35% in size
RECQ1 inh: inhibitors of human RECQ1 DNA helicase. P46063. RECQ1 DNA unwinding, red fluorescence kinetic read. Potency, µM (series often up to 57.3 µM), most hits filed as inhibitors. 0.54% of 240,000 active; further: nearly all actives have a fitted effect of over 30% in size
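50 nM RECQ1T1 preincubated 15 min with compound in Tris pH 8.0 buffer with MgCl2, DTT, Tween-20 and 2.5 ug/ml poly(dI-dC); started with 200 nM TAMRA/BHQ-2 forked duplex and 2 mM ATP. Unwinding read as fluorescence (525/598 nm), two reads 2 h apart.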
GoLoco inh red: RGS12 GoLoco-Gai1 interaction inhibition | P63096 | Gai1:RGS12 GoLoco peptide FP, rhodamine, 10 min | Potency, µM (doses to about 61.6 µM), usual class: inhibitors | 0.44% of 230,000 active | AID 880; active means well fitted inhibition curve with a large enough effect, not every such curve was filed as active; inactive means no such curve, though single readings can be large or run the other way; further: nearly all actives have a fitted effect of over 30% in size
TRb SRC2 PPI: inhibitors of human thyroid hormone receptor beta-SRC2 interaction. P10828. TRbeta-SRC2 peptide binding, fluorescence polarization; receptor liganded with 1 µM T3. Potency, µM (titrated, usually from 106 µM), hits mostly inhibitors. 0.065% of 280,000 active. AID 1469; further: nearly all actives have a fitted effect of over 50% in size
Target sequence (P10828 whole entry, looked up): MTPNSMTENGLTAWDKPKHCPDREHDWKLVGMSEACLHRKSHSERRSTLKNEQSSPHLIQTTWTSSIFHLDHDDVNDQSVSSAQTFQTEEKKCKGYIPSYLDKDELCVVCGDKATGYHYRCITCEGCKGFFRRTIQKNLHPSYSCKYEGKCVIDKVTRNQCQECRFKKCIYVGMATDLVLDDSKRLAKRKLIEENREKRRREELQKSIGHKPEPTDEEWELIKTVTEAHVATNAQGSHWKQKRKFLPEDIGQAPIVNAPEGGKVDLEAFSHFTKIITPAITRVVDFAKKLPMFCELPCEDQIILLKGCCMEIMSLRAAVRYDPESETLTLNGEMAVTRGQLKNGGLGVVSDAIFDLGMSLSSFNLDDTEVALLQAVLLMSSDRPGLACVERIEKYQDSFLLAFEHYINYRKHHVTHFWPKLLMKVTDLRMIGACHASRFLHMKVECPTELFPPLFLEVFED
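Quantitative HTS by FP: 0.6 uM TRb LBD, 20 nM labeled SRC2 20-mer, 1 uM T3, 5% DMSO; 5 hr ambient incubation; % activity per concentration and potencies from concentration series.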
A number is an active result; [ ] = dose if it differs, or a comment. A selection: hits, their analogues and other compounds. The true share with any hit is near 0.9%. Unless noted, the call rests on the fitted dose curve; in most records, active means well fitted curve in the direction sought with a large enough effect; inconclusive means small, poorly fitted or top-dose-only effect, or another doubt; inactive means no such curve, though single readings can be large; an effect the other way counts as inactive or inconclusive.

`O=C(O)c1cc(-c2ccco2)nc2cc3ccccc3cc12` gave TR SRC2 fluor cs inactive, APEX1 inh inconclusive, BLM inh inactive, RECQ1 inh 28.2µM, GoLoco inh red inactive and TRb SRC2 PPI inactive.
`CC(=O)Nc1ccc(S(=O)(=O)NCCc2cn3ccsc3n2)cc1` gave TR SRC2 fluor cs inactive, BLM inh inactive and TRb SRC2 PPI inactive.
Screening Clc1ccc2c(c1)-n1cc(-c3ccccc3)nc1CO2 returned TR SRC2 fluor cs 11.2µM[quencher], BLM inh inactive and TRb SRC2 PPI inactive.
For CCCCNc1nc(C#N)nc(Nc2ccccc2)n1 the results were APEX1 inh inactive, BLM inh inactive and RECQ1 inh inactive.
For CCCCCCCCCCCCCCN the results were TR SRC2 fluor cs inactive and TRb SRC2 PPI inactive.
For CCCCCCCCCC[n+]1cccc2c3ccccc3ccc21 the results were TR SRC2 fluor cs inactive, APEX1 inh inactive, BLM inh inactive, RECQ1 inh inactive, GoLoco inh red 10µM and TRb SRC2 PPI inactive.
Screening CCOC(=O)c1cn(CC)c2ccc(S(=O)(=O)N3CC(C)CC(C)C3)cc2c1=O (stereo unspecified) returned TR SRC2 fluor cs 44.7µM[fluorescent], APEX1 inh inactive, BLM inh inactive, RECQ1 inh inactive, GoLoco inh red inactive and TRb SRC2 PPI inconclusive.
Screening COc1cccc(-n2c(C)cc(/C=C3/C(=N)N4C(=NC3=O)SN=C4S(C)(=O)=O)c2C)c1 returned TR SRC2 fluor cs inactive, APEX1 inh inactive, BLM inh inactive, RECQ1 inh inactive, GoLoco inh red inactive and TRb SRC2 PPI inactive.
`CCOc1cccc(C2Nc3ccccc3-c3cc(C)nn32)c1O` (stereo unspecified) gave TR SRC2 fluor cs 0.0004µM[quencher], BLM inh inactive and TRb SRC2 PPI inactive.
For Cc1nn(CC(=O)NCc2cccc(F)c2)c(=O)c2c(C)n(-c3ccc(Cl)cc3)nc12 the results were TR SRC2 fluor cs inactive, BLM inh inactive and TRb SRC2 PPI inactive.
Screening Cc1ccc(C)c([C@@H]2NC(=O)c3ccccc3N2)c1 returned GoLoco inh red inactive[14.2 µM].
CCCCCCCCCCCCCO was read as TR SRC2 fluor cs inactive and TRb SRC2 PPI inactive.
Screening CCCOC(=O)c1cccc(NC(=O)CSc2nnc3cc(C)c4ccccc4n23)c1 returned TR SRC2 fluor cs 2.82µM[quencher], BLM inh inactive and TRb SRC2 PPI inactive.
`S=c1[nH]nc(-c2n[nH]c3c2CCC3)n1/N=C/C=C/c1ccco1` gave TR SRC2 fluor cs inactive, APEX1 inh inconclusive, BLM inh inactive, RECQ1 inh 12.6µM, GoLoco inh red inactive and TRb SRC2 PPI inactive.
`COc1ccc(N(CC(=O)NCCSCc2ccco2)S(=O)(=O)c2ccccc2)cc1` gave TR SRC2 fluor cs inactive, APEX1 inh inactive, BLM inh inactive, RECQ1 inh inactive, GoLoco inh red inactive and TRb SRC2 PPI inactive.
Cc1oc2ncn(C)c(=O)c2c1C(=O)NC(C)c1ccccc1 (stereo unspecified) was read as TR SRC2 fluor cs 0.282µM[quencher], BLM inh inactive and TRb SRC2 PPI inactive.
`CC(O)/C=C/c1cccc[n+]1C` (stereo unspecified) gave TR SRC2 fluor cs inactive, APEX1 inh inactive, BLM inh inactive, RECQ1 inh inactive, GoLoco inh red 7.94µM and TRb SRC2 PPI inactive.
Screening CC1(C)Cc2c(C#N)c(N3CCN(C(=O)c4ccccc4)CC3)nc(-c3ccco3)c2CS1 returned TR SRC2 fluor cs inactive, APEX1 inh inactive, BLM inh 28.2µM, RECQ1 inh inactive, GoLoco inh red inactive and TRb SRC2 PPI inactive.
CCc1ccccc1Nc1cc(C(=O)NC2CCC(C)CC2)c2ccccc2n1 (stereo unspecified) was read as TR SRC2 fluor cs inactive, BLM inh inactive and TRb SRC2 PPI inactive.
For Cc1cc(N)ccc1N1CCCC1 the results were TR SRC2 fluor cs 44.7µM[fluorescent], APEX1 inh inactive, BLM inh inactive, RECQ1 inh inactive, GoLoco inh red 14.1µM and TRb SRC2 PPI 39.8µM.
Screening O=c1c2ccccc2sn1-c1ccc(S(=O)(=O)N2CCCC2)cc1 returned APEX1 inh inactive, BLM inh inactive, RECQ1 inh inactive and GoLoco inh red 0.159µM.
For Oc1c(C=C2N=c3ccccc3=N2)sc(=S)n1-c1ccccc1 the results were TR SRC2 fluor cs 32µM[quencher], APEX1 inh inactive, BLM inh inactive, RECQ1 inh inactive, GoLoco inh red inactive and TRb SRC2 PPI inactive.
`CCCCCCC(O)CCCCCCCCCCC(=O)O` (stereo unspecified) gave TR SRC2 fluor cs inactive and TRb SRC2 PPI inactive.
Screening Cc1ccc(-n2cccc2/C=C2/C(=N)N3C(=NC2=O)SN=C3S(C)(=O)=O)cc1 returned TR SRC2 fluor cs inactive, APEX1 inh inconclusive, BLM inh inactive, RECQ1 inh 25.1µM, GoLoco inh red inactive and TRb SRC2 PPI inactive.
Screening CCN(CC)S(=O)(=O)c1ccc(N=NC2=C(O)CCCC2=O)cc1 returned TR SRC2 fluor cs 44.7µM[fluorescent], APEX1 inh inactive, BLM inh inactive, RECQ1 inh inconclusive and TRb SRC2 PPI 39.8µM.
C/C(=N\NC(=O)c1ccccc1O)C1C(=O)c2ccccc2C1=O was read as TR SRC2 fluor cs inconclusive, APEX1 inh inactive, BLM inh inactive, RECQ1 inh inactive, GoLoco inh red inactive and TRb SRC2 PPI inactive.
O=c1cc(-c2ccccc2O)oc2c(O)c(O)ccc12 was read as TR SRC2 fluor cs inactive, APEX1 inh 3.55µM, BLM inh inactive, RECQ1 inh 3.16µM, GoLoco inh red inactive and TRb SRC2 PPI inactive.
For COc1ccccc1OCC(=O)OC/C(O)=C(\C#N)c1nc2ccccc2[nH]1 the results were TR SRC2 fluor cs 2.5µM[quencher], APEX1 inh inactive, BLM inh inactive, RECQ1 inh inactive, GoLoco inh red inactive and TRb SRC2 PPI inconclusive.
CC(=O)OCON[N+]([O-])=NC(C)C was read as TR SRC2 fluor cs inactive, APEX1 inh inactive, BLM inh inactive, RECQ1 inh inactive and TRb SRC2 PPI inactive.
Cc1ncc(CO)c(/C=N/NC(=O)c2ccc(Br)cc2)c1O was read as TR SRC2 fluor cs inactive, APEX1 inh inactive, BLM inh inactive, RECQ1 inh inactive, GoLoco inh red inactive and TRb SRC2 PPI inactive.
O=C(Nc1cccc(Cl)c1)c1cc(-c2ccc3c(c2)OCCO3)on1 was read as TR SRC2 fluor cs 10µM[quencher], BLM inh inactive and TRb SRC2 PPI inactive.
Screening COC(=O)Cn1c(=NC(=O)c2ccc(OC)cc2)sc2cc(OC)ccc21 returned TR SRC2 fluor cs inactive, APEX1 inh inactive, BLM inh inactive, RECQ1 inh inactive, GoLoco inh red inactive and TRb SRC2 PPI inactive.
`COC(=O)C1(C(=O)OC)CC2=CC(CC2=O)Cc2ccccc2[C@@H]1C[N+](=O)[O-]` (stereo partly specified) gave TR SRC2 fluor cs inactive, APEX1 inh inactive, BLM inh inactive, RECQ1 inh inactive, GoLoco inh red 22.4µM and TRb SRC2 PPI inactive.
